KB-V1 cytotox: KB-V1 MDR subline cytotoxicity | Potency, µM (top dose mostly 46.1 µM), usual class: cytotoxic | KB-V1 MDR cells viability, CellTiter-Glo, 72 h | 400,000 compounds, 3.4% hits; also: nearly all actives have a fitted effect of over 60% in size
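In this primary screen, KB-V1 cells overexpressing P-gp are incubated with library compounds (lowest to highest concentration) for 72 h at 37 degrees C before a luminescent ATP viability read.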
DT40 TDP1 CPT: DT40-hTDP1 cell growth loss with CPT | chicken DT40 Tdp1-/-;hTDP1 cells + 20 nM CPT, ATP luminescence, 48 h | Potency, µM (series often up to 46.2 µM), inactives show at the highest dose activity change, negative = growth inhibition, actives largely listed as inhibitors | 420,000 compounds, 12% hits; also: nearly all actives have a fitted effect of over 55% in size
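Chicken DT40 Tdp1-/- cells complemented with human TDP1, 400 cells/well, exposed to compounds plus 20 nM camptothecin for at least 48 h at 37 C; viability read as ATP content by CellTiter-Glo luminescence.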
KB-3-1 tox: kills parental KB-3-1 adenocarcinoma cells; Potency, µM (titrated, usually from 46.1 µM), usual class: cytotoxic; KB-3-1 viability, CellTiter-Glo ATP luminescence, 72 h; 400,000 compounds, 1.4% hits; also: nearly all actives have a fitted effect of over 60% in size
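KB-3-1 parental drug-naive adenocarcinoma cells in DMEM/10% FBS, incubated 72 h at 37 C with pin-transferred compounds across a concentration series. Viability by CellTiter-Glo luminescence; concentration-response curves fitted after normalization.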
TDP1 cell noCPT: qHTS for Inhibitors of human tyrosyl-DNA phosphodiesterase 1 (TDP1): qHTS in cells in absence of CPT | DT40 Tdp1-/- hTDP1 cells, no CPT, ATP luminescence, 48 h | 420,000 compounds, 15% hits | Potency, µM (series often up to 46.2 µM), for the others: at the top dose activity change, negative = growth inhibition, actives largely listed as inhibitors; also: nearly all actives have a fitted effect of over 55% in size
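Chicken DT40 Tdp1-/- cells complemented with human TDP1, screened without camptothecin (DMSO vehicle only), 400 cells/well. Compounds pin-transferred, cells incubated at 37 °C for at least 48 hr. Growth read as ATP-dependent luminescence (CellTiter-Glo, 30 min at RT).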
HT1080 IDH1KD tx: HT-1080 IDH1 knockdown cell toxicity (counter line); HT-1080 IDH1 knockdown viability, ATP luminescence, 48 h; Potency, µM (titrated, usually from 46.1 µM), for the others: at the top dose activity, negative = toxicity, hits mostly cytotoxic; 360,000 compounds, 2% hits; AID 686971;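 also: 0% = DMSO wells and -100% = cell-free medium wells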
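Viability of IDH1-knockdown HT-1080 fibrosarcoma cells was assessed by CellTiter-Glo after 48 h at 37 °C with titrated compound; concentration-effect curves were classified by fit quality and response size.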
HT1080-NT tox: kills 2HG-producing HT-1080-NT fibrosarcoma cells; HT-1080-NT fibrosarcoma viability, CellTiter-Glo ATP luminescence, 48 h; Potency, µM (top dose mostly 46.1 µM), without a hit: top-dose activity, negative = less viability, actives largely listed as cytotoxic; 360,000 compounds, 1.6% hits;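 also: NT is the 2HG producing partner of a matched IDH1 knockdown line; 0% = DMSO-treated cells and -100% = media-only wells without cells; nearly all actives have a fitted effect of over 55% in size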
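Toxicity toward the 2HG-producing NT line was scored as %Activity, normalised to DMSO and no-cell wells, from CellTiter-Glo luminescence after 48 hours' treatment.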
Starred values were filed as active, the others as inactive; i = inactive; u = inconclusive; x = no result given; [ ] = another dose, or the depositor's remark. A selection: hits, their analogues and other compounds. The true share with any hit is near 19%. Calls follow the shape of the dose curve; as a rule, active = well fitted curve in the direction sought with a large enough effect; inconclusive = small, poorly fitted or top-dose-only effect, or another doubt; inactive = no such curve, though single readings can be large; an effect the other way counts as inactive or inconclusive. Unless noted, % is scaled to controls: 0 for no effect and ±100 for the full control effect; potency is read from the fitted curve at half-maximal effect.

SMILES | KB-V1 cytotox | DT40 TDP1 CPT | KB-3-1 tox | TDP1 cell noCPT | HT1080 IDH1KD tx | HT1080-NT tox
Cn1nc(NC(=O)C(F)(F)F)c2ncc(-c3ccccc3)nc21 | 18µM* | 8% | i | u | -3% | -8%
CC1Cc2ccccc2N1C(=S)NC(=O)c1cccc(Br)c1 (centres undefined) | u | 21µM* | u | 15µM* | -2% | -8%
O=C(COc1ccc(F)cc1)Nc1c(C(=O)N2CCC(N3CCCCC3)CC2)oc2ccccc12 | i | u | u | 7.3µM* | -1% | 4%
COc1ccc(NCc2ccc([N+](=O)[O-])s2)c(OC)c1 | i | 16µM* | u | u | 10% | 6%
O=C1c2ccccc2C(=O)N1CCCc1nc2ccccc2c(=O)n1Cc1ccco1 | u | 21µM* | i | 16µM* | -2%[9.24 µM] | 3%
COc1ccccc1Nc1c2c(nc3ccccc13)CCC2 | u | 18µM* | u | 16µM* | u | u
CCC(=O)Nc1ccc(CC)cc1-c1nc2ccccc2n(Cc2ccccc2)c1=O | i | u | i | u | x | x
CNC(=O)C[C@H]1C(=O)N(CCc2ccccc2)C[C@@H]1C | i | 0% | i | -6% | 3% | 5%
CCCc1cc(=O)[nH]c(SCC(=O)NN(c2ccccc2)c2ccccc2)n1 | i | 0% | u | u | -1% | -3%
Cc1ccc(CNC(=O)CSCc2ccccc2)cc1 | i | 4% | i | -4% | 7% | 3%
S=C(NCC1CCCO1)Nc1ccccc1 (centres undefined) | i | 2% | i | -6% | 16% | 13%
CC(C(=O)O)n1nnc2ccccc21 (centres undefined) | i | -20% | i | 4% | 26% | u
Cc1cc(N2CCN(C(=O)c3cccs3)CC2)c(F)cc1[N+](=O)[O-] | i | 10µM* | i | 5.2µM* | -2% | -1%
CCN(CC)C1CCN(C(=O)c2cnn(-c3nccc(-c4ccco4)n3)c2C(C)C)C1 (centres undefined) | x | -1%[9.04 µM] | x | 1% | x | x
CC(C)Oc1cccc(C(=O)C2CCCN(C(=O)c3ccc4c(c3)OCO4)C2)c1 (centres undefined) | i | u | i | u | -1% | 3%
CCOc1ccc(Cn2nnc(C(=O)Nc3cccc(SC)c3)c2N)cc1 | i | -29% | i | u | x | x
Cc1ccc(NC(=O)c2nc[nH]c2C(=O)N2CCc3ccccc3C2)cc1 | i | -25% | i | -25% | 15% | 10%
CCCNC(=O)c1ccc(Cn2cc(-c3ccc(OC)cc3)nc2C(C)N)cc1 (centres undefined) | i | u | i | -16% | -7% | -18%
O=C(O)c1ccc(NC2=C/C(=N/S(=O)(=O)c3ccccc3)c3ccccc3C2=O)cc1 | u | 2.6µM* | 18µM* | 3.7µM* | 5.8µM* | 4.1µM*
Cc1cc(C)c2cc(C#N)c(N3CCCN(C(=O)c4cnccn4)CC3)nc2c1 | u | -8% | i | 18µM* | 1% | 2%
NC(=O)C1CCN(c2nc(-c3ccccc3F)cs2)CC1 | i | x | i | x | x | x
CCc1ccc(-c2nc(SCC(=O)NC3CC3)n[nH]2)cc1 | i | 14% | i | -10% | -13% | -17%
COc1cccc(/C(=N/O)C2CC2c2ccc(Cl)cc2)c1 (centres undefined) | i | 5% | i | -17% | -14% | -5%
O=C(Nc1c(C(=O)N2CCN(c3ccccc3)CC2)oc2ccccc12)c1ccccc1F | u | u | i | u | x | x
Cc1ccc(CNC(=O)c2cccc3c2C(=O)c2ccc(N4CCCCC4)cc2S3(=O)=O)cc1 | i | 29µM* | u | u | -10% | -42%
SMILES | KB-V1 cytotox | DT40 TDP1 CPT | KB-3-1 tox | TDP1 cell noCPT | HT1080 IDH1KD tx | HT1080-NT tox
Cc1cc(C)cc(NC(=O)CNC(c2ccccc2)c2ccccc2)c1 | i | u | i | 10µM* | -3% | -21%
Cc1cc(C)cc(-n2c(C)cc(C(=O)C(=O)Nc3nnc(C)s3)c2C)c1 | i | -23% | i | -7% | x | x
COc1ccc([C@H]2CC(=O)C=C(c3cc(Br)ccc3OC)C2)cc1 | u | 18µM* | u | 16µM* | u | -18%
COc1ccc(CC(=O)N2CCCc3ccccc32)cc1OC | i | -26% | i | u | -15% | -10%
COCCN1C(=O)N(c2ccc(OC)cc2)C(=O)C1CC(=O)Nc1cccc(F)c1 (centres undefined) | i | -9% | i | 2% | -3% | -7%
COc1cc(Nc2cccc(-c3ccccc3)n2)cc(OC)c1OC | i | 18µM* | i | u | u | -28%
COc1ccc(CN2CCC[C@]3(N[C@H](c4ccc(OC)cc4)[C@@H]4C(=O)N(Cc5ccccc5)C(=O)[C@@H]43)C2=O)cc1 | i | 21µM* | i | 16µM* | 1% | -7%
Cc1ccc(F)cc1C(=O)N1CCOCC1c1cc(C(=O)NCc2ccccc2)no1 (centres undefined) | i | 1% | i | -23% | 7% | 21%
CC(C)(C)n1cnc2cc(NCc3ccc(Br)cc3)ccc21 | i | u | i | u | -27% | -10%
COc1ccc(/C=C2/C(=O)ON=C2c2ccccc2)cc1OC | i | u | u | 15µM* | u | u
COC(=O)c1cccc(Nc2c(-c3cc(Br)ccc3O)nc3nc[nH]n23)c1 | u | u | i | u | x | x
CC(=O)c1cccc(NC(=O)c2ccc3nc(C(C)C)oc3c2)c1 | x | u | x | 16µM* | x | x
